From PubChem BioAssay
FBW7 activator: human FBW7 E3 ligase activation, primary screen | hit rate 0.13% among 650,000 | normalized activity (activation), % at 26.1 µM | Q969H0 | AlphaScreen FBW7–phospho-cyclin E peptide binding, activator screen | AID 1259310; in the data active means normalized activity above about 1.9%;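 further: purified mutant Fbw7 with reduced substrate affinity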
TEAD-YAP block: TEAD-YAP interaction inhibition; HEK-TIYL cells, TEAD-Gal4/YAP UAS-luciferase luminescence; inhibition, % at 9.12 µM; hit rate 1.4% among 640,000; AID 1259422; in the data active means inhibition above about 32%;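 further: 0% = median of test compound wells and 100% = reference inhibitor wells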
MITF primary: human MITF inhibition, primary screen; inhibition, % at 2.6 µM; hit rate 0.91% among 650,000; AID 1259374; AlphaScreen MITF homodimerization, bead proximity signal; in the data active means inhibition above about 50%;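 further: 0% = vehicle wells with protein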
GPR151 activ: activates the human receptor GPR151; Q8TDV0; PathHunter beta-arrestin GPR151 cells, luminescence; activation, % at 11.2 µM; hit rate 1% among 650,000; in the data active means activation above about 4.9%;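 further: 0% = median of compound wells and 100% = cells with positive control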
Target sequence (Q8TDV0 whole entry, looked up): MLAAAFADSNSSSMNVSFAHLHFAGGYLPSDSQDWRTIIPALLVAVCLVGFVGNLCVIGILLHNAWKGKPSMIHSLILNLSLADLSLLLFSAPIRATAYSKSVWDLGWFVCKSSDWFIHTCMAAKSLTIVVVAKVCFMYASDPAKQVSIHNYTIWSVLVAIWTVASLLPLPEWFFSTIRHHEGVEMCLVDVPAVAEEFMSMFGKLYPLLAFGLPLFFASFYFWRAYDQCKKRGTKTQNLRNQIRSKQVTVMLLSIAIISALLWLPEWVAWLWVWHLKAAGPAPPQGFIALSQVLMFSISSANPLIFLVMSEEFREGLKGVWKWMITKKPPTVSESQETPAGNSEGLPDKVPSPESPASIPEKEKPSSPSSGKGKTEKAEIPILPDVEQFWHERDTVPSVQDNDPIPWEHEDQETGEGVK
MITF inh conf: human MITF inhibition, confirmation; hit rate 16% among 4,700; AlphaScreen MITF homodimerization, biotin/His-MITF beads; inhibition, % at 2.6 µM; shares compounds with MITF primary; AID 1259372;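 active means inhibition above a cutoff derived from the DMSO control wells, cut at about 28% in these data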;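 further: 0% = MITF dimer wells with DMSO only; inhibitors lower the bead chemiluminescence by keeping MITF from dimerizing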
AS interf DR: counter-screen: compounds optically interfering with AlphaScreen; AlphaScreen optical interference counterscreen, cell-free; shares compounds with MITF primary; IC50, µM; hit rate 6% among 480; call rule not given here
AS interf ctr: optically interferes with AlphaScreen signal; shares compounds with MITF primary; inhibition, % at 2.6 µM; LysRS AlphaScreen counterscreen, signal interference, triplicate; hit rate 7.6% among 4,700;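 active means inhibition above a cutoff derived from the DMSO control wells, cut at about 30% in these data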
Numbers without * were called inactive; nt = no result shown. Rows were chosen to be rich in hits. Some 3.5% of all compounds tested hit in one or more screens of this group.

SMILES	FBW7 activator	TEAD-YAP block	MITF primary	GPR151 activ	MITF inh conf	AS interf ctr	others
CC1=C(C(=O)Nc2ccc(C)cc2C)C(c2cccc(Cl)c2)NC(=O)N1 (stereo not drawn)	0	9	5	1	nt	nt
COc1ccc(C)cc1NC(=O)CNCc1ccco1	0	6	53*	-1	7	9
COc1cccc(-c2csc(/C(C#N)=C\c3ccc(C)o3)n2)c1	0	-18	4	0	nt	nt
N#CC1=C(SCC(=O)Nc2ccccc2Cl)NC(=O)CC1c1ccc(F)cc1 (stereo not drawn)	0	6	3	0	nt	nt
CCS(=O)(=O)N1CCN(CC(=O)c2ccco2)CC1	0	5	56*	2	8	23
O=C(COc1cccc2ccccc12)N1CCN(c2ccc(-c3ccncc3)nn2)CC1	0	-1	12	0	nt	nt
O=C(Nc1ccc(N2CCOCC2)cc1)c1cccc(-n2ncc3c2CCNC3)c1	0	0	1	0	nt	nt
O=S(=O)(c1ccc(F)cc1)N1CCN(Cc2cccc(Br)c2)CC1	0	7	60*	0	6	6
O=C(CCc1ccccc1)N1CC[C@@H]2[C@H](CCCN2C(=O)Cc2ccsc2)C1	0	-3	-2	-1	nt	nt
COc1ccc(Cc2nnc(Nc3ccccc3C)[nH]c2=O)cc1	0	7	12	-1	nt	nt
Cc1noc(/C=C/c2cccs2)c1S(=O)(=O)N1CCCC(C(=O)N2CCCC2)C1 (stereo not drawn)	0	-6	-2	0	nt	nt
COc1ccccc1CN1CCN(C2CCC(c3ccccc3)CC2)CC1 (stereo not drawn)	0	-27	71*	2	-4	3
CCOC(=O)N1CCN(C(=O)C2CCN(Cc3ccc(Cl)cc3)CC2)CC1	0	0	54*	1	10	9
COc1ccc(C(=O)Nc2ccnn2C2CCN(Cc3ccon3)CC2)cc1	0	14	2	-1	nt	nt
CCOC(=O)C1CCCN(Cc2c(F)cccc2Cl)C1 (stereo not drawn)	0	0	54*	1	-14	-5
CCc1ccc(CN2CCN(C3CCN(Cc4ccccc4)CC3)CC2)cc1	0	6	55*	-1	-9	0
CCn1nc(C(=O)Nc2nc3ccccc3s2)cc1C	0	88*	69*	-9	-4	-5
COc1ccc(CN2CCN(Cc3cccc(OC)c3OC)CC2)cc1	0	-6	75*	-1	9	12
Fc1cc(-c2ccnc(Nc3ccc(-n4ccnn4)cc3)n2)cc(N2CCOCC2)c1	0	20	-3	1	nt	nt
CCOC(=O)N1CCN(C(=O)C2CCN(Cc3cccc4ccccc34)CC2)CC1	0	-4	51*	0	11	18
CC(=O)Nc1ccc(S(=O)(=O)N2CCN(CC3CC4C=CC3C4)CC2)cc1 (stereo not drawn)	0	-3	51*	0	-11	-3
O=C(c1ccccc1[N+](=O)[O-])n1cnc2ccccc21	0	4	56*	1	-3	12
COc1ccc(C(=O)N2CCN(Cc3cccc4ccccc34)CC2)cc1	0	7	59*	3	6	-4
O=[N+]([O-])c1ccc(CSCCc2ccccn2)cc1	0	-52	70*	0	12	22
CN(C)CCCN(CCCN(C)C)Cc1ccc(Br)cc1	0	2	54*	0	-1	8
SMILES	FBW7 activator	TEAD-YAP block	MITF primary	GPR151 activ	MITF inh conf	AS interf ctr	others
COC(=O)c1ccc(CNC(=O)CCl)cc1	0	8	17	0	nt	nt
CCN(CC(=O)Nc1ccc(C(N)=O)cc1)CC(=O)Nc1ccc2c(c1)OCCO2	0	4	13	0	nt	nt
O=C(c1c(F)cccc1F)N1CCN(c2cc(N3CCOCC3)c(F)cc2[N+](=O)[O-])CC1	1	-1	-9	-1	nt	nt
CC(=O)n1cc(/C=C2\N=C(c3cc(I)ccc3Cl)OC2=O)c(-c2ccccc2)n1	0	1	10	1	nt	nt
OCCN(Cc1ccccc1)Cc1cccc(F)c1	1	-18	57*	0	9	9
Fc1cccc(CN2CCN(CC3CC=CCC3)CC2)c1 (stereo not drawn)	0	-4	83*	3	-1	-3
COc1ccc(N2CCN(S(=O)(=O)c3ccc(C)cc3)CC2)c([N+](=O)[O-])c1	0	-2	-1	-1	nt	nt
CCc1ccc(CN2CCN(Cc3ccco3)CC2)cc1	0	-5	71*	1	12	21
Cc1nc2ccccn2c1C(=O)N1CCN(S(C)(=O)=O)CC1	0	7	1	0	nt	nt
COc1ccccc1NC(=S)N(CCN(C)C)C(C)c1ccccn1 (stereo not drawn)	0	0	66*	0	-50	100*
O=C(CN1Cc2ccccc2OC(c2ccsc2)C1)N1CCCCC1c1ccccn1 (stereo not drawn)	0	-1	-8	-1	nt	nt
C/C(=N\NC(=O)c1ccc(C(=O)N/N=C(\C)c2ccc(F)cc2)cc1)c1ccc(F)cc1	0	-3	7	1	nt	nt
CC(C)n1cnc2c(NCCCN3CCCC3=O)nc(NCCCN3CCCC3=O)nc21	0	-1	10	3	nt	nt
CC(C)NC(=O)CCCc1nc(-c2ccccc2Cl)no1	0	5	68*	-1	10	14
Cc1cc(-c2cnc(C)nc2C2CCCN(Cc3cccnc3)C2)on1 (stereo not drawn)	0	4	53*	1	9	9
Cc1ccccc1CN1CCN(C2CCCC(C)C2)CC1 (stereo not drawn)	0	-6	76*	-1	-15	4
O=C(COC(=O)c1ccccc1OC(F)F)c1ccc[nH]1	0	-1	-7	-1	nt	nt
Cc1ccc(-n2ncc3c(SCCC4OCCO4)ncnc32)c(C)c1	0	-39	0	0	nt	nt
CC1CC(C)CN(C2CCN(Cc3ccccc3[N+](=O)[O-])CC2)C1 (stereo not drawn)	0	-5	58*	-1	0	3
COc1ccc2c(c1)sc(=NC(=O)C1COc3ccccc3O1)n2C (stereo not drawn)	0	-59	10	1	nt	nt
CN(c1ccc(Cl)cc1)S(=O)(=O)c1ccc2[nH]cc(C(=O)NCc3ccco3)c(=O)c2c1	0	8	50	1	nt	nt
CCN1CCN(CC(=O)Nc2ccccc2)CC1	0	2	59*	1	-1	10
C/C(=N\Nc1ccc(C(F)(F)F)cn1)c1ccccn1	-1	87*	58*	3	11	35*
CN(C)S(=O)(=O)c1ccc(-c2cn3ccccc3n2)cc1	0	-7	-1	-2	nt	nt
